Compound activity from PubChem.
In the library only some 2.2% were active in any assay of this set; here they are far more common.
BaF3 tox – parental Ba/F3 cell viability inhibition, counter-screen for JAK2V617F inhibitor project, murine pro-B, CellTiter-Glo luminescence; CellTiter-Glo ATP luminescence; inhibition, % at 5.6 µM; 1.1% of 220,000 active; AID 1486, 2009;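 active = inhibition above a per-campaign cutoff, the mean inhibition of all tested compounds plus 3 SD, cut at about 27% in these data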
KLF5 inhibitor – KLF5 expression inhibitors, primary screen, DLD-1 cells, luminescence. 0.23% of 290,000 active. DLD-1 KLF5 promoter-luciferase reporter. AID 1700, 2009. inhibition, % at 5 µM;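 active = inhibition above a per-plate limit of that plate's mean compound inhibition plus 3 SD, cut at about 60% in these data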;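 note: higher means less KLF5 promoter-driven luciferase light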
aSyn 5UTR inh – MLPCN primary screen, SNCA 5' untranslated region | AID 1813, 2009 | inhibition, % (tested at 7.5 µM) | alpha-synuclein 5'UTR reporter, inhibitor activity | 0.82% of 300,000 active; in the data active = inhibition above about 60%; inconclusive = no clear call, values can overlap the other calls;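 note: H4 neuroglioblastoma cells stably carrying SNCA 5'UTR luciferase fusion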
IEC-6 cytotox – cytotoxicity in IEC-6 intestinal epithelial cells, primary screen, cytotoxicity control for KLF5 inhibitor project, cell-based, luminescence. IEC-6 cytotoxicity, luminescence viability. inhibition, % at 5 µM. 0.78% of 290,000 active
APP 5UTR inh – inhibitors of APP translation via 5'UTR reporter, primary screen, APP 5'UTR luciferase, SH-SY5Y cells. inhibition, % at 2 µM. SH-SY5Y APP 5'UTR-luciferase reporter, luminescence. 0.82% of 190,000 active;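 active = inhibition above a set limit, derived from the sample mean plus 3 SD, cut at about 45% in these data; inconclusive = one replicate passes the limit while the other fails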
Ba/F3 V617F tox – reduced viability of JAK2V617F-dependent Ba/F3 cells, primary screen, JAK2V617F inhibitor project, cell-based, Ba/F3 EpoR-JAK2V617F, luminescence. 1.1% of 220,000 active. AID 1446, 2008. ATP luminescence. inhibition, % at 5.6 µM;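 active = inhibition above the campaign mean plus 3 SD over all tested compounds, cut at about 24% in these data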;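 note: cytokine-independent growth of Ba/F3 cells driven by EpoR plus mutant JAK2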
IEC-6 tox confirm – cytotoxic compounds in IEC-6 epithelial cells, confirmation, cytotoxicity control, cell-based, luminescence; 63% of 1,900 active; shares compounds with IEC-6 cytotox; inhibition, % at 5 µM; IEC-6 rat intestinal epithelial viability; AID 1907, 2009
Hits are given with their value; – = inactive; ? = inconclusive; · = no result given. Cut-off read from the data, not from the text of the source, unless noted: active = inhibition above about 22%; inactive = the rest.

SMILES	BaF3 tox	KLF5 inhibitor	aSyn 5UTR inh	IEC-6 cytotox	APP 5UTR inh	Ba/F3 V617F tox	IEC-6 tox confirm
Cc1cc(C)n2nc(C(=O)OCC(=O)N(C)CC(=O)Nc3ccccc3Cl)nc2n1	·	·	–	·	·	·	·
CCS(=O)(=O)c1ncc(Cl)c(C(=O)Nc2ccccc2OC)n1	·	–	–	29	·	·	–
c1ccc2c(-c3csc(-c4ccncc4)n3)c[nH]c2c1	–	–	–	82	–	–	93
COc1cccc(CN2CCN(S(=O)(=O)c3ccc(Cl)s3)CC2)c1	·	–	–	–	·	·	·
CCCCN(CC)S(=O)(=O)c1ccc(C(=O)Nc2nnc(COC)o2)cc1	–	–	–	–	–	–	·
CCCC(=O)Nc1ccc2c(c1)nc(CN1CCN(C(=O)OCC)CC1)n2CC	·	–	–	31	·	·	–
COc1cc2c(cc1OC)C(c1cccs1)N(C(=O)c1cccnc1)CC2 (stereo not given)	46	–	–	46	45	46	34
COC1=C(N)C(=O)c2nc(-c3nc(C(=O)O)c(C)c(-c4ccc(OC)c(OC)c4O)c3N)ccc2C1=O	71	–	·	45	95	86	101
O=C(CN1CCN(S(=O)(=O)N2CCCCC2)CC1)Nc1ccc(Br)cc1	·	–	–	–	·	·	·
O=c1cc(CSc2ccc(Cl)cc2)nc(-c2ccccn2)[nH]1	·	–	–	87	·	·	55
COc1ccc(S(=O)(=O)N2CCCOC2CNC(=O)C(=O)NCCc2ccco2)cc1C (stereo not given)	·	–	–	28	·	·	–
Cc1cccc(-c2cccc(NC(=O)C3CCCN(C(=O)c4csc(C)n4)C3)c2)c1 (stereo not given)	·	–	–	–	·	·	·
CCN(CC)c1ccc2c(Cl)c(Br)c(=O)oc2c1	–	–	–	50	–	–	27
COc1ccc(C(=O)c2ccc(OC)c(N)c2)cc1N	81	–	–	76	91	81	61
CCCCn1c(N)c(N(CCOC)C(=O)CC(NC(=O)c2ccccc2)c2ccccc2)c(=O)[nH]c1=O (stereo not given)	·	·	–	·	·	·	·
Cc1cccc(N2CCN(C(=O)c3c(-c4ccccc4)noc3C)CC2)c1C	·	–	65	72	·	·	45
CCOc1cc(NC(=O)c2cccs2)c(OCC)cc1NC(=O)CCC(=O)NCc1ccccn1	64	–	–	57	·	81	–
CCOC(=O)c1[nH]c2ccc(Cl)cc2c1NC(=O)c1nonc1C	–	–	–	–	–	–	·
COc1cccc(C(=O)N2N=C(c3ccccn3)CC2(O)C(F)(F)F)c1 (stereo not given)	–	–	–	24	·	–	–
NC(=O)c1oc2ccccc2c1NC(=O)c1ccc([N+](=O)[O-])o1	·	–	100	100	·	·	57
CCCCC(=O)NC(=S)Nc1ccccc1C(=O)Nc1ccccc1	–	–	–	–	–	–	·
CCCCC(=O)Nc1cc(C)c(NC(=O)c2ccco2)cn1	·	–	–	–	·	·	·
O=C(CSc1nc2ccccc2c(=O)n1Cc1ccccc1)Nc1ccc(Br)cc1C(=O)O	·	–	–	34	·	·	–
CC1(C)CC(=O)C2=C(C1)NC(Nc1nc3ccccc3o1)=NC2c1ccccn1 (stereo not given)	–	–	–	23	–	–	–
O=[N+]([O-])c1c(Nc2ccc(O)cc2)cc(Cl)c2nonc12	·	–	–	101	·	·	68
SMILES	BaF3 tox	KLF5 inhibitor	aSyn 5UTR inh	IEC-6 cytotox	APP 5UTR inh	Ba/F3 V617F tox	IEC-6 tox confirm
CCOC(=O)c1[nH]c(C)c(/C(O)=C2\C(=O)C(=O)N(CCN(C)C)C2c2ccc(C)o2)c1C (stereo not given)	–	–	–	25	–	–	–
COc1ccccc1C(=O)N1CCN(c2cccc(Cl)c2)CC1	83	–	64	77	95	80	55
CCOc1ccccc1NC(=O)c1ccc(C(=O)Nc2ccccc2OCC)nc1	·	–	–	–	·	·	·
COc1ccc(CCN2C(=O)c3ccccc3NC2c2cc(Cl)c(O)c(OC)c2)cc1 (stereo not given)	·	–	–	54	·	·	–
CC(C)C(=O)N1CCN(c2ccc(NC(=O)c3ccc([N+](=O)[O-])o3)cc2)CC1	33.1	–	–	23.9	57.3	67.4	–
O=C(COc1ccccc1)Nc1nnc(COc2ccccc2)s1	·	–	–	–	·	·	·
C[C@@H](C(=O)Nc1nc(-c2ccccn2)cs1)N1C(=O)C2CCCCC2C1=O (stereo not given in full)	–	–	–	–	·	–	·
CCCCC(=O)Nc1ccc(C(=O)OC2CCCCC2)cc1	–	–	–	24	–	–	–
Cc1ccc(/C=C2\SC(=S)N(CC(=O)Nc3cccnc3)C2=O)cc1	–	–	–	–	–	–	·
COC1=C(Nc2ccc(O)cc2)C(=O)c2ccccc2C1=O	–	–	–	–	–	–	·
COc1cccc(N=Nc2ccc3cccnc3c2O)c1	·	–	–	30	·	·	56
CCCCC(=NCCc1c(C)[nH]c2ccccc12)C1=C(O)CC(c2ccccc2)CC1=O (stereo not given)	–	–	–	–	–	–	·
Cc1ccc(-n2c(=O)[nH]c3ncccc3c2=O)cc1	–	–	–	–	–	–	·
N#CC1=C(N)Oc2cc(O)ccc2C1c1cccs1 (stereo not given)	–	–	–	–	–	–	·
Cc1ccc(/C=N/NC(=O)c2ccc3c(c2)OCCO3)s1	37	–	–	34	·	65	49
Cc1ccc(C(C)C)cc1S(=O)(=O)Nc1cccnc1	·	–	–	–	·	·	·
CCOC(=O)c1[nH]c(C)c(C(=O)c2cc(F)ccc2F)c1C	78	–	74	88	95	63	65
CC(NC(=O)Nc1ccc(F)cc1)c1ccc2c(c1)OCO2 (stereo not given)	·	–	–	–	·	·	·
Cc1cc(C)cc(NS(=O)(=O)c2ccc(-c3cnc(C4CC4)o3)cc2)c1	·	–	93	87	·	·	51
CSc1nnc(NC(=O)c2nc(S(=O)(=O)Cc3cccc(C)c3)ncc2Cl)s1	·	–	–	45	·	·	–
Cc1ccc(NC(=O)N2CCCC2C(=O)Nc2nnc(C(C)C)s2)cc1 (stereo not given)	·	–	–	–	·	·	·
NC(=O)c1ncn([C@@H]2O[C@H](CO)[C@@H](O)[C@H]2O)n1	–	–	–	–	–	–	·
Cc1nn(Cc2noc(C(=O)NC3CCC(C)CC3)n2)c(C)c1Br (stereo not given)	·	–	–	35	·	·	24
CC(C)c1ccc(NC(=O)C(c2ccc3c(c2)OCO3)N2CCN(C(=O)c3ccco3)CC2)cc1 (stereo not given)	–	–	–	–	–	–	·
Nc1nn(-c2ccccc2)c(N)c1N=Nc1ccccc1	64.3	–	–	34.2	–	64.3	40.2
O=C(NCc1cccnc1)c1ccc(NC(=O)c2ccco2)cc1	–	–	–	–	–	–	·
O=C(Nc1ccccc1N1CCN(C(=O)c2ccc(Cl)cc2)CC1)c1ccc([N+](=O)[O-])o1	·	–	–	33.4	·	·	–
